# Screens as filed in PubChem BioAssay.
# BoNT-A LC inh2: BoNT A light chain protease inhibition; multiplex microsphere protease substrate cleavage, flow cytometry; inhibition, % at 10 µM; 0.17% of 360,000 active
# Anthrax LF inh2: blocks Bacillus anthracis lethal factor protease | multiplex microsphere protease cleavage assay, LF | 0.12% of 360,000 active | inhibition, % at 10 µM | P15917
# Bead autofluor: flagged as autofluorescent in microsphere protease counterscreen | compound autofluorescence counterscreen, microsphere flow cytometry; active compounds read high | AID 624483 | 3.1% of 360,000 active | fluorescence intensity (test concentration not listed); in the data active means fluorescence intensity above about 16000; inconclusive means no clear call, values can overlap the other calls
# MazEF act: activators of E. coli MazEF toxin-antitoxin RNase; P0AE70; FAM/BHQ RNA-DNA oligo cleavage fluorescence, 5 h; activation, % at 20 µM; 0.32% of 350,000 active; AID 504720; in the data active means activation above about 50%
# Target sequence (P0AE70 whole entry, looked up): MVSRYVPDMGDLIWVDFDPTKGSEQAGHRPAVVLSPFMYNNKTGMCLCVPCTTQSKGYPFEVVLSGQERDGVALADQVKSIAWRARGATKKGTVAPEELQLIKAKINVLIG
# BoNT F protease: BoNT F light chain protease inhibition; 0.22% of 360,000 active; inhibition, % at 10 µM; AID 588497; Multiplex microsphere protease cleavage assay, flow cytometry; in the data active means inhibition above about 35%, passing the limit was not always enough; inconclusive means no clear call, values can overlap the other calls
# Numbers stand for hits; . = inactive; ? = inconclusive; / = not tested or not shown; ! = not active in a repeat. Sampled rows, rich in hits. Any-hit rate of the full collection: about 3.7%. Unless noted, no stated cut-off is given here; in the data, active means inhibition above about 30%; inconclusive means no clear call, values can overlap the other calls; inactive means below that.
SMILES,BoNT-A LC inh2,Anthrax LF inh2,Bead autofluor,MazEF act,BoNT F protease
COc1ccc(S(=O)(=O)N2CCN(C(=O)CCSc3ccccc3)CC2)cc1,.,.,.,.,.
Oc1ccc(/C=N/NC(=S)Nc2cccnc2)c(O)c1O,.,.,.,60,.
CCOC(=O)c1ccc(NC(=O)Nc2c(C)n(C)n(-c3ccccc3)c2=O)cc1,.,.,.,.,.
COc1ccc(NC(=O)NS(=O)(=O)c2ccc(C)cc2)cc1OC,.,.,.,.,.
CCOCCCn1c(=NC(C)=O)c(C(=O)OCC)cc2c(=O)n3ccccc3nc21,.,.,23789!,.,.
COCCNC(=O)CSc1nc2cc3c(cc2c(=O)n1Cc1ccco1)OCO3,.,.,.,.,.
CCCn1c(O)c(N=Nc2ccc3ccccc3n2)c2ccccc21,.,.,.,146,.
O=C(CSc1nc2[nH]ncc2c(=O)[nH]1)Nc1cccc([N+](=O)[O-])c1,.,.,?,.,.
COc1ccccc1OCC(=O)NCC1CCCCC1,.,.,23960,.,.
O=C(CCNC(=O)c1ccc(Cl)cc1)NNC(=O)c1ccc(F)cc1,.,.,.,.,.
COc1ccccc1C(=O)Nn1c(C2CCC2)nc2ccccc2c1=O,?,.,23194,.,.
CCSC1=C(C#N)C(c2ccccc2Cl)CC(=O)N1 (centres undefined),.,.,.,.,.
COC(=O)c1c(S(N)(=O)=O)c2ccccc2n1C,.,.,21700,.,.
Cc1[nH]c(=O)c(C#N)c2c1COC(C)(C)C2,.,.,.,.,.
Cc1ccc(-n2nc3c4c(cccc4c2=O)-c2ccccc2-3)cc1,.,.,19852,.,.
Cc1ccc(S(=O)(=O)N2CCCCC2)c2nsnc12,.,.,.,.,.
CC1(C)CC(NC(=O)c2ccc(F)cc2)CC(C)(C)N1,.,.,.,.,.
COc1ccc(NC(=O)N2CC(C)OC(C)C2)cc1OC (centres undefined),.,.,24184,.,.
Nc1nnc(SCC(=O)NC23CC4CC(CC(C4)C2)C3)s1,.,.,21047,.,.
Cc1cc(C)c(C(=O)c2ccc(C(=O)N(C(C)C)C(C)C)cc2)c(C)c1,.,.,22394,.,.
COCCN(C(=O)COC(=O)C1CC(=O)N(c2ccc(C)cc2)C1)c1c(N)n(Cc2ccccc2)c(=O)[nH]c1=O (centres undefined),.,.,.,.,.
Cc1c(NC(=O)Nc2ccc(Cl)cc2)c(=O)n(-c2ccccc2)n1C,.,.,.,.,.
Cc1ccc(C(=O)N2CCN(c3ccccc3F)CC2)cc1S(=O)(=O)N1CCOCC1,.,.,.,.,.
O=C(O)c1ccc(-c2ccccn2)s1,.,.,.,.,.
COc1ccc(S(=O)(=O)n2cnc3ccccc32)cc1,.,.,.,.,.
SMILES,BoNT-A LC inh2,Anthrax LF inh2,Bead autofluor,MazEF act,BoNT F protease
CCCCNS(=O)(=O)c1ccc(NS(=O)(=O)c2c(C)cc(C)cc2C)cc1,?,.,16873,.,.
COc1cc(C(=O)OCC(=O)N(C)c2ccccc2)cc(OC)c1OC,.,.,.,.,.
O=C(NCN1CCN(c2ccccc2F)CC1)c1ccccc1,.,.,23676,.,.
CCOC(=O)c1cnn(CCOC(=O)c2ccccc2)c1NC(=O)c1ccccc1,.,.,.,.,.
COc1ccc(OC)c(NC2c3ncccc3C(=O)N2Cc2ccco2)c1 (centres undefined),.,.,16912,.,.
Cn1nnnc1SCC(=O)Nc1cc(C(=O)O)cc(C(=O)O)c1,?,.,17115,.,.
COc1ccccc1C(=O)NCCn1cc(SCC(=O)Nc2cc(C)on2)c2ccccc21,?,.,16999,.,.
O=C(O)c1cccc(NS(=O)(=O)c2cccc3nsnc23)c1,.,.,19434,.,.
CC1(C)CC(=O)C(C=NCCN2CCN(C(=O)CC3CCCC3)CC2)=C(O)C1,.,.,.,.,.
CCN(CC)C(=O)c1cncc(C(=O)N(CC)CC)c1-c1ccccc1,.,.,20311,.,.
O=C(Nc1ccc(Cl)c(C(F)(F)F)c1)NC1CC2CCCC(C1)N2Cc1ccccc1 (centres undefined),/,/,/,159,/
COC(=O)c1ccccc1NC(=S)NC(=O)COc1ccccc1Cl,?,.,20710,.,.
